{"source": "the supplement of paper PMC10037445", "key": {"RAW-Dual [1]": {"test_system": "RAW-Dual", "test": "NF-kB SEAP reporter activity, fold change vs agonist alone; higher = enhanced NF-kB activity", "conditions": "cytotoxicity flag (confluency mask): not cytotoxic", "summary_of_the_method": "(§1)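 Library stock was pin-tooled at 50 nL into 384-well plates of RAW-Dual macrophages (50,000 cells/well, DMEM), followed 1 h later by a PRR agonist, and the cells were kept at 37 °C, 5% CO2. Supernatant collected after 20 hours was read for IRF by QuantiLuc luminescence and for NF-κB by QuantiBlue absorbance at 620 nm. Reporter activity is fold change over agonist-alone wells, and a well counted as cytotoxic when its IncuCyte confluency was below 70% of agonist controls in both mask sets.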"}, "RAW-Dual [2]": {"test_system": "RAW-Dual", "test": "NF-kB SEAP reporter activity, fold change vs agonist alone; cytotoxicity flag (confluency mask): not cytotoxic; higher = enhanced NF-kB activity", "summary_of_the_method": "as §1"}, "[3]": {"conditions": "library stock concentration (final ~1000-fold dilution): 10 mM, agonist: Imiquimod (TLR7) […]"}, "[4]": {"conditions": "library stock concentration (final ~1000-fold dilution): 10 mM, agonist: MPLA (TLR4) […]"}, "[5]": {"conditions": "agonist: ODN 1826 (TLR9) 0.5 ug/mL"}, "[6]": {"conditions": "agonist: Pam2CSK4 (TLR2/6) 0.1 ug/mL"}, "[7]": {"conditions": "agonist: Pam3CSK4 (TLR2/1) 0.1 ug/mL"}}, "note": "± gives the standard deviation of the averaged measurements. Over roughly 2,900 compounds, “NF-kB SEAP reporter activity, fold change vs agonist alone” has its median near 0.99; the highest 2% begin near 2.6. The sample as a whole holds a higher share of the highest values than the screen did.", "data": [{"smiles": "CC1OC(OC2C(=O)c3c(O)cc(O)cc3OC2c2ccc(O)cc2)C(O)C(O)C1O", "note": "(stereo not given)", "values": [{"measurement": "NF-kB SEAP reporter activity", "setting": "RAW-Dual [1]; [3]", "result": "1.03 ± 0.025"}, {"measurement": "NF-kB SEAP reporter activity", "setting": "RAW-Dual [1]; [4]", "result": "1.04 ± 0.041"}]}, {"smiles": "CC1OC(OC2C(=O)c3c(O)cc(O)cc3OC2c2ccc(O)cc2)C(O)C(O)C1O", "note": "(stereo not given) (library stock concentration (final ~1000-fold dilution): 10 mM)", "values": [{"measurement": "NF-kB SEAP reporter activity", "setting": "RAW-Dual [2]; agonist: LPS (TLR4) 0.1 ug/mL", "result": "1.09 ± 0.015"}, {"measurement": "NF-kB SEAP reporter activity", "setting": "RAW-Dual [2]; [5]", "result": "0.9919 ± 0.0043"}, {"measurement": "NF-kB SEAP reporter activity", "setting": "RAW-Dual [2]; [6]", "result": "1.06 ± 0.064"}, {"measurement": "NF-kB SEAP reporter activity", "setting": "RAW-Dual [2]; [7]", "result": "1.39 ± 0.41"}]}, {"smiles": "O=C1NC(=O)C(c2cnc3ccccn23)=C1c1cn2c3c(cc(F)cc13)CN(C(=O)N1CCCCC1)CC2", "values": [{"measurement": "NF-kB SEAP reporter activity", "setting": "RAW-Dual [1]; [3]", "result": 2.62}, {"measurement": "NF-kB SEAP reporter activity", "setting": "RAW-Dual [1]; [4]", "result": 2.43}]}, {"smiles": "O=C1NC(=O)C(c2cnc3ccccn23)=C1c1cn2c3c(cc(F)cc13)CN(C(=O)N1CCCCC1)CC2", "note": "(library stock concentration (final ~1000-fold dilution): 10 mM)", "values": [{"measurement": "NF-kB SEAP reporter activity", "setting": "RAW-Dual [2]; agonist: LPS (TLR4) 0.1 ug/mL", "result": 3.19}, {"measurement": "NF-kB SEAP reporter activity", "setting": "RAW-Dual [2]; [5]", "result": 2.72}, {"measurement": "NF-kB SEAP reporter activity", "setting": "RAW-Dual [2]; [6]", "result": 1.42}, {"measurement": "NF-kB SEAP reporter activity", "setting": "RAW-Dual [2]; [7]", "result": 1.84}]}, {"smiles": "CC(C(=O)Nc1ccc(Cl)cc1)C1CCC(c2ccnc3ccc(F)cc23)CC1", "note": "(stereo not given)", "values": [{"measurement": "NF-kB SEAP reporter activity", "setting": "RAW-Dual [1]; [3]", "result": 1.51}, {"measurement": "NF-kB SEAP reporter activity", "setting": "RAW-Dual [1]; [4]", "result": 1.55}]}, {"smiles": "CC(C(=O)Nc1ccc(Cl)cc1)C1CCC(c2ccnc3ccc(F)cc23)CC1", "note": "(stereo not given) (library stock concentration (final ~1000-fold dilution): 10 mM)", "values": [{"measurement": "NF-kB SEAP reporter activity", "setting": "RAW-Dual [2]; agonist: LPS (TLR4) 0.1 ug/mL", "result": 0.974}, {"measurement": "NF-kB SEAP reporter activity", "setting": "RAW-Dual [2]; [5]", "result": 1.05}, {"measurement": "NF-kB SEAP reporter activity", "setting": "RAW-Dual [2]; [6]", "result": 0.52}, {"measurement": "NF-kB SEAP reporter activity", "setting": "RAW-Dual [2]; [7]", "result": 0.738}]}, {"smiles": "COc1ccc(CNCc2cccc3ccccc23)cc1.Cl", "values": [{"measurement": "NF-kB SEAP reporter activity", "setting": "RAW-Dual [1]; [3]", "result": 1.34}, {"measurement": "NF-kB SEAP reporter activity", "setting": "RAW-Dual [1]; [4]", "result": 1.44}]}, {"smiles": "COc1ccc(CNCc2cccc3ccccc23)cc1.Cl", "note": "(library stock concentration (final ~1000-fold dilution): 10 mM)", "values": [{"measurement": "NF-kB SEAP reporter activity", "setting": "RAW-Dual [2]; agonist: LPS (TLR4) 0.1 ug/mL", "result": 1.45}, {"measurement": "NF-kB SEAP reporter activity", "setting": "RAW-Dual [2]; [5]", "result": 0.82}, {"measurement": "NF-kB SEAP reporter activity", "setting": "RAW-Dual [2]; [6]", "result": 1.04}, {"measurement": "NF-kB SEAP reporter activity", "setting": "RAW-Dual [2]; [7]", "result": 1.06}]}, {"smiles": "COC1CC2CCC(C)C(O)(O2)C(=O)C(=O)N2CCCCC2C(=O)OC(C(C)CC2CCC(OC(=O)C(C)(CO)CO)C(OC)C2)CC(=O)C(C)C=C(C)C(O)C(OC)C(=O)C(C)CC(C)C=CC=CC=C1C", "note": "(stereo not given)", "values": [{"measurement": "NF-kB SEAP reporter activity", "setting": "RAW-Dual [1]; [3]", "result": 2.36}, {"measurement": "NF-kB SEAP reporter activity", "setting": "RAW-Dual [1]; [4]", "result": 2.41}]}, {"smiles": "COC1CC2CCC(C)C(O)(O2)C(=O)C(=O)N2CCCCC2C(=O)OC(C(C)CC2CCC(OC(=O)C(C)(CO)CO)C(OC)C2)CC(=O)C(C)C=C(C)C(O)C(OC)C(=O)C(C)CC(C)C=CC=CC=C1C", "note": "(stereo not given) (library stock concentration (final ~1000-fold dilution): 10 mM)", "values": [{"measurement": "NF-kB SEAP reporter activity", "setting": "RAW-Dual [2]; agonist: LPS (TLR4) 0.1 ug/mL", "result": 3.85}, {"measurement": "NF-kB SEAP reporter activity", "setting": "RAW-Dual [2]; [5]", "result": 3.11}, {"measurement": "NF-kB SEAP reporter activity", "setting": "RAW-Dual [2]; [6]", "result": 1.33}, {"measurement": "NF-kB SEAP reporter activity", "setting": "RAW-Dual [2]; [7]", "result": 2.09}]}, {"smiles": "COC1CC2CCC(C)C(O)(O2)C(=O)C(=O)N2CCCCC2C(=O)OC(C(C)CC2CCC(O)C(OC)C2)CC(=O)C(C)C=C(C)C(O)C(OC)C(=O)C(C)CC(C)C=CC=CC=C1C", "note": "(stereo not given)", "values": [{"measurement": "NF-kB SEAP reporter activity", "setting": "RAW-Dual [1]; [3]", "result": 1.44}, {"measurement": "NF-kB SEAP reporter activity", "setting": "RAW-Dual [1]; [4]", "result": 1.5}, {"measurement": "NF-kB SEAP reporter activity", "setting": "RAW-Dual [1]; library stock concentration (final ~1000-fold dilution): .1 mM, agonist: Imiquimod (TLR7) […]", "result": 1.35}, {"measurement": "NF-kB SEAP reporter activity", "setting": "RAW-Dual [1]; library stock concentration (final ~1000-fold dilution): .1 mM, agonist: MPLA (TLR4) […]", "result": 1.19}]}, {"smiles": "COC1CC2CCC(C)C(O)(O2)C(=O)C(=O)N2CCCCC2C(=O)OC(C(C)CC2CCC(OCCO)C(OC)C2)CC(=O)C(C)C=C(C)C(O)C(OC)C(=O)C(C)CC(C)C=CC=CC=C1C", "note": "(stereo not given)", "values": [{"measurement": "NF-kB SEAP reporter activity", "setting": "RAW-Dual [1]; [3]", "result": 1.77}, {"measurement": "NF-kB SEAP reporter activity", "setting": "RAW-Dual [1]; [4]", "result": 1.92}]}, {"smiles": "COC1CC2CCC(C)C(O)(O2)C(=O)C(=O)N2CCCCC2C(=O)OC(C(C)CC2CCC(O)C(OC)C2)CC(=O)C(C)C=C(C)C(O)C(OC)C(=O)C(C)CC(C)C=CC=CC=C1C", "note": "(stereo not given) (library stock concentration (final ~1000-fold dilution): 10 mM)", "values": [{"measurement": "NF-kB SEAP reporter activity", "setting": "RAW-Dual [2]; agonist: LPS (TLR4) 0.1 ug/mL", "result": 1.57}, {"measurement": "NF-kB SEAP reporter activity", "setting": "RAW-Dual [2]; [5]", "result": 1.11}, {"measurement": "NF-kB SEAP reporter activity", "setting": "RAW-Dual [2]; [6]", "result": 0.536}, {"measurement": "NF-kB SEAP reporter activity", "setting": "RAW-Dual [2]; [7]", "result": 0.77}]}]}
